Among the test systems are HCT-15 colon; HT29 colon; SNB-75 CNS; SNB-19 CNS; U251 CNS; PC-3 prostate; SK-MEL-5 melanoma; UACC-62 melanoma; LOX IMVI melanoma; SK-MEL-28 melanoma; SK-MEL-2 melanoma; EKVX NSCLC; SN12C renal; UO-31 renal; TK-10 renal; ACHN renal; CAKI-1 renal; A498 renal; CCRF-CEM leukemia; MOLT-4 leukemia.
What all share (assay): NCI-60 one-dose screen, 48 h (100 = growth as untreated, 0 = no growth, -100 = all killed)
Holding throughout (settings): 10 µM unless noted

Molecules are shown by their SMILES. About 83,000 compounds went through this panel and 20% of them were active in at least one assay; those are over-represented in the sample as a whole.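 Plates (96-well) were seeded with cells, treated with compound at one concentration, and incubated for 48 hours before percent growth was determined.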 Unmarked numbers belong to inactive results. Calls of active or inactive are those of the source. The calls were made as follows: active = growth percent below 10; inactive = the rest.

Turning to `Cc1c(C2=CCCCC2)c2ccccn2c1C(=O)c1cccc(S(=O)(=O)N2CCOCC2)c1`, the growth is 83.9% with HCT-15 colon; 59.5% with HT29 colon; 57.8% with SNB-75 CNS; 101% in the assay on SNB-19 CNS; 91.4% with U251 CNS; 71.1% with PC-3 prostate. In addition, the growth in the assay with SK-MEL-5 melanoma was 104%; with UACC-62 melanoma, 77.7%; with LOX IMVI melanoma it was 89.1%; in the assay with SK-MEL-28 melanoma, 101%; in the assay with SK-MEL-2 melanoma, 91.8%; in the assay with EKVX NSCLC it was 68.7%. Also, the growth with SN12C renal was 99.8%; in the assay on UO-31 renal it was 56.8%; in the assay on TK-10 renal it was 71.5%; in the assay with ACHN renal it was 93.4%; in the assay on CAKI-1 renal, 59.6%; in the assay on A498 renal it was 116%. Moreover, the growth in the assay on CCRF-CEM leukemia was 81.5%; with MOLT-4 leukemia, 82.6%.
As for `O=C1/C(=C/c2ccc(O)cc2)COc2ccc(-c3ccccc3)cc21`, the growth is 48.1% in the assay with HCT-15 colon; 27.1% with HT29 colon; 90.4% in the assay with SNB-75 CNS; 109% with SNB-19 CNS; 63.6% with U251 CNS; 60% with PC-3 prostate. Also, the growth was 81.7% with SK-MEL-5 melanoma; 88.4% in the assay with UACC-62 melanoma; 53.9% in the assay with LOX IMVI melanoma; 117% in the assay with SK-MEL-28 melanoma; 66.9% with SK-MEL-2 melanoma; 105% in the assay on EKVX NSCLC. For the same molecule, the growth is 76.2% in the assay on SN12C renal; 42.9% in the assay with UO-31 renal; 83.9% with TK-10 renal; 86% in the assay with ACHN renal; 132% with CAKI-1 renal; 100% with A498 renal. For the same molecule, the figures for the growth in the assay on CCRF-CEM leukemia and in the assay on MOLT-4 leukemia were -25.2% (active) and -22.5% (active), respectively.
In the case of `O=C1c2cccnc2C(=O)c2nc3cc(N4CCN(C5CC5)CC4)ccc3nc21`, the growth is -58.8% (active) with HCT-15 colon; -21.3% (active) in the assay on HT29 colon; -64.7% (active) with SNB-75 CNS; -81.5% (active) in the assay on SNB-19 CNS; -32.6% (active) with U251 CNS; 11.6% in the assay with PC-3 prostate. Besides, the growth in the assay with SK-MEL-5 melanoma was -98.1% (active); with UACC-62 melanoma, -98.5% (active); in the assay with LOX IMVI melanoma, -46.5% (active); in the assay on SK-MEL-28 melanoma, -76.9% (active); in the assay with SK-MEL-2 melanoma, -16.3% (active); in the assay with EKVX NSCLC, 27.4%. The growth is -94.7% (active) with SN12C renal; -100% (active) with UO-31 renal; 0.122% (active) in the assay with TK-10 renal; -35.1% (active) with ACHN renal; -5.27% (active) in the assay with CAKI-1 renal; -88.1% (active) in the assay with A498 renal. In addition, the growth in the assay with CCRF-CEM leukemia and in the assay on MOLT-4 leukemia was 26.2% throughout.
Regarding `S=c1[nH]cccc1-c1nnc2n1Nc1nc3ccccc3cc1CS2`, the growth in the assay with HCT-15 colon was 108%; with HT29 colon, 106%; in the assay with SNB-75 CNS, 82.8%; in the assay with SNB-19 CNS it was 94.8%; with U251 CNS, 103%; with PC-3 prostate, 107%. Besides, the growth is 97.4% with SK-MEL-5 melanoma; 91.2% with UACC-62 melanoma; 98.6% in the assay on LOX IMVI melanoma; 111% with SK-MEL-28 melanoma; 104% with SK-MEL-2 melanoma; 97.1% in the assay on EKVX NSCLC. Further, the growth in the assay with SN12C renal was 98.8%; with UO-31 renal, 70.2%; with TK-10 renal, 105%; in the assay on ACHN renal it was 93.3%; in the assay on CAKI-1 renal, 82.8%; in the assay on A498 renal, 111%. The growth with CCRF-CEM leukemia was 105%; in the assay on MOLT-4 leukemia, 104%.
For `Cc1[nH]n(C(=O)c2ccncc2)c(=O)c1N=Nc1ccc(F)c(Cl)c1`, the growth in the assay on HCT-15 colon is 111%; in the assay with HT29 colon, 109%; with SNB-75 CNS it was 92.4%; in the assay on SNB-19 CNS, 99.1%; in the assay with U251 CNS, 112%; with PC-3 prostate, 116%. In addition, the growth was 107% in the assay with SK-MEL-5 melanoma; 106% with UACC-62 melanoma; 111% in the assay with LOX IMVI melanoma; 107% in the assay with SK-MEL-28 melanoma; 114% in the assay on SK-MEL-2 melanoma; 87.8% with EKVX NSCLC. The growth in the assay on SN12C renal is 102%; in the assay with UO-31 renal, 86.7%; in the assay with TK-10 renal, 134%; in the assay on ACHN renal, 110%; in the assay on CAKI-1 renal, 63.4%; with A498 renal, 102%. Moreover, the growth is 19.7% with CCRF-CEM leukemia and 11.6% in the assay on MOLT-4 leukemia.
With `COc1cc(OC)c(/C=C/C(=O)c2ccc(Nc3ncnc4ccccc34)cc2)c(OC)c1`, the growth with HCT-15 colon was 9.75% (active); with HT29 colon, -62.4% (active); in the assay on SNB-75 CNS, -38.9% (active); with SNB-19 CNS, 12.9%; in the assay on U251 CNS it was -9.02% (active); in the assay with PC-3 prostate it was 12%. The growth is -42.4% (active) in the assay with SK-MEL-5 melanoma; -50% (active) in the assay with UACC-62 melanoma; 3.48% (active) with LOX IMVI melanoma; -26.4% (active) in the assay on SK-MEL-28 melanoma; 7.01% (active) in the assay on SK-MEL-2 melanoma; 2.86% (active) with EKVX NSCLC. Besides, the growth is 25.3% in the assay on SN12C renal; -15.8% (active) in the assay on UO-31 renal; -17.9% (active) in the assay with TK-10 renal; 22.8% with ACHN renal; 17.8% in the assay on CAKI-1 renal; -26.4% (active) in the assay on A498 renal. For the same molecule, the values for the growth in the assay with CCRF-CEM leukemia and in the assay with MOLT-4 leukemia were 1.37% (active) and 12.7%, respectively.
Regarding `Clc1cc(Cl)cc(N2N=C(c3cccc(Nc4ccncc4)c3)CC2c2ccccc2)c1` (stereo not given), the growth is -71.9% (active) in the assay on HCT-15 colon; 1.2% (active) in the assay on HT29 colon; 77.4% in the assay with SNB-75 CNS; 88.9% in the assay with SNB-19 CNS; -31.3% (active) with U251 CNS; 49.4% in the assay on PC-3 prostate. The growth in the assay with SK-MEL-5 melanoma is 79.9%; in the assay on UACC-62 melanoma, 99%; with LOX IMVI melanoma, -81.2% (active); with SK-MEL-28 melanoma it was 11%; in the assay on SK-MEL-2 melanoma it was 97.1%; in the assay with EKVX NSCLC it was 87.6%. Moreover, the growth was 71.4% in the assay on SN12C renal; 62% in the assay with UO-31 renal; 89.9% in the assay with TK-10 renal; 14.9% in the assay on ACHN renal; 27% with CAKI-1 renal; 103% with A498 renal. The growth was 28.3% in the assay with CCRF-CEM leukemia and 2.51% (active) in the assay on MOLT-4 leukemia.
